In PubChem BioAssay:
Several values for one entry are separate records, joined by “and”; a condition that tells them apart may be missing. Equal values may be shown once. Results filed as inconclusive are left out. Activity calls are given as the source filed them.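 The calls were made as follows, unless noted: active = compounds whose cell count with miR-34 switched on is under 0.7 times the count with it off; inactive = the rest.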

Key:
[1] = growth inhibition of DIPG cells – cell-based, MIPE4.0 library, CellTiter-Glo luminescence, qHTS (AID 1347066; cut-off not given, nearly all actives have AC50 up to about 30 µM;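 also: cells exposed to compound for 48 hours before readout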); details: SU-DIPG-VI viability, CellTiter-Glo ATP luminescence
[2] = MELAS cybrid and Rieske KO viability enhancers – cell-based, MELAS cybrids, Rieske KO mouse fibroblasts, CellTiter-Glo, primary screen (AID 1508586;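 active = mean z-score across replicates of 1.96 or higher in either the MELAS or the Rieske mutant cell line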;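 also: z relative to plate mean and SD of compound and empty wells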); details: low glucose
[3] = viability loss with induced miR-34 in A549 – imaging, A549 dox-inducible miR-34, nuclei and caspase counts, primary screen (AID 1347080); details: A549 miR-34 inducible, Hoechst nuclei count, 48 h
[4] = blockers of cellular phospholipid synthesis – cell-based, LOPAC library, screen 4, primary screen (AID 1347384; call rule not given here); details: animal cells, phospholipid biosynthesis inhibition screen; at 10 µM
[5] = JHH-DIPG-1 glioma cell viability, MIPE5.0 library, CellTiter-Glo luminescence, qHTS (AID 1347067; cut-off not given, nearly all actives have AC50 up to about 26 µM;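 also: cells exposed to compound for 48 hours before readout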); details: JHH-DIPG-1 glioma viability, CellTiter-Glo ATP luminescence
[6] = growth inhibition of DIPG cells – cell-based, MIPE5.0 library, qHTS (AID 1347068; cut-off not given, nearly all actives have IC50 up to about 30 µM); details: SU-DIPG-XXV viability
[7] = chitosan synthesis blockers in C. neoformans – flow cytometry, Cibacron Brilliant Red staining (AID 1347148; call rule not given here;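 also: compound exposure lasted three days at 37 degrees C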); details: Cryptococcus neoformans chitosan, stronger effect = lower value; at 10 µM unless noted
[8] = MELAS cybrid survival, CellTiter-Glo 48 h, stronger effect = higher value
[9] = Rieske KO mouse fibroblast survival, CellTiter-Glo 72 h
[10] = stronger effect = lower value, cell number ratio, induced over uninduced
[11] = measured here: relative caspase fold change +Dox/-Dox
[12] = measured here: total cells with miR-34 induction, stronger effect = lower value
[13] = measured here: total cells without miR-34 induction

Which results are given for `Cc1ncc([N+](=O)[O-])n1CCO`?
outcome [1]: inactive; z-score [2, 8]: -0.252 (inactive) and -0.693 (inactive) and 0.0516 (inactive); z-score [2, 9]: 0.34 and -0.0287 and -0.879

With `O=C(c1ccc(F)cc1)C1CCN(CCn2c(=S)[nH]c3ccccc3c2=O)CC1` as the compound, how does the fold change [3, 10] read?
Its fold change is 0.921 (inactive) and 0.889 (inactive).

What about the fold change [3, 11] of the same compound?
The fold change was 1.65 and 1.01.

What about the cell count [3, 12] of the same compound?
The cell count was 8480 and 7360.

And the cell count [3, 13]?
Its cell count is 9210 and 8290.

Which outcome [1] does the source give for `CC(C)NCC(O)COc1ccc(COCCOC(C)C)cc1` (stereo unspecified) here?
Its outcome is “inactive”.

And the outcome [4]?
Its outcome is “inactive”.

And the z-score [2, 8]?
The z-score was -0.423 (inactive) and -0.586 (inactive).

What about the z-score [2, 9] of the same compound?
Its z-score is 0.385 and -0.329.

What does the source list for `Cc1cc(C)cc(OCC2CNC(=O)O2)c1` (stereo unspecified)?
fold change [3, 10]: 0.878 (inactive); fold change [3, 11]: 2.33; cell count [3, 12]: 10800; cell count [3, 13]: 12400

Which outcome [5] does the source give for `COc1cc(C(=O)NS(=O)(=O)c2ccccc2C)ccc1Cc1cn(C)c2ccc(NC(=O)OC3CCCC3)cc12` here?
Its outcome is “inactive”.

What about the outcome [6] of the same compound?
The outcome was “inactive”.

What about the z-score [2, 8] of the same compound?
Its z-score is -0.216 (inactive) and 0.374 (inactive) and -0.157 (inactive).

What about the z-score [2, 9] of the same compound?
The z-score was 0.567 and -0.073 and 0.0854.

Which outcome [1] does the source give for `CN1CCN2c3ccccc3Cc3ccccc3C2C1` (stereo unspecified) here?
Its outcome is “inactive”.

And the outcome [4]?
Its outcome is “inactive”.

What about the z-score [2, 8] of the same compound?
The z-score was -0.437 (inactive) and -0.163 (inactive) and -1.32 (inactive).

What about the z-score [2, 9] of the same compound?
The z-score was 0.688 and 0.138 and 0.514.

Which outcome [1] does the source give for `CNS(=O)(=O)Cc1ccc2[nH]cc(CCN(C)C)c2c1` here?
Its outcome is “inactive”.

And the z-score [2, 8]?
The z-score was -0.261 (inactive) and 0.654 (inactive) and -0.798 (inactive).

And the z-score [2, 9]?
The z-score was -0.042 and 0.351 and -0.245.

With `COc1cc2nc(N3CCN(C(=O)C4CCCO4)CC3)nc(N)c2cc1OC` (stereo unspecified) as the compound, how does the outcome [1] read?
Its outcome is “inactive”.

What about the z-score [2, 8] of the same compound?
The z-score was -0.37 (inactive) and 0.933 (inactive) and -0.482 (inactive).

What about the z-score [2, 9] of the same compound?
The z-score was 0.344 and 0.726 and -1.05.

With `C[C@@H]1CN(c2c(F)c(F)c3c(=O)c(C(=O)O)cn(C4CC4)c3c2F)C[C@H](C)N1` as the compound, how does the fold change [3, 10] read?
Its fold change is 0.896 (inactive).

And the fold change [3, 11]?
Its fold change is 0.855.

And the cell count [3, 12]?
The cell count was 8680.

What about the cell count [3, 13] of the same compound?
The cell count was 9690.

For `CCCCC(=O)O[C@]1(C(=O)CO)[C@@H](C)C[C@H]2[C@@H]3CCC4=CC(=O)C=C[C@]4(C)[C@@]3(F)[C@@H](O)C[C@@]21C`, which outcome [5] is on record?
The outcome was “inactive”.

What about the outcome [6] of the same compound?
The outcome was “inactive”.

For `CCC(=O)O[C@H]1[C@H](O[C@@H]2[C@@H](C)[C@H](O[C@H]3C[C@@](C)(OC)[C@@H](O)[C@H](C)O3)[C@@H](C)C(=O)O[C@H](CC)[C@@](C)(O)[C@H](O)[C@@H](C)C(=O)[C@H](C)C[C@@]2(C)O)O[C@H](C)C[C@@H]1N(C)C`, which fold change [3, 10] is on record?
The fold change was 0.893 (inactive).

And the fold change [3, 11]?
Its fold change is 3.7.

What about the cell count [3, 12] of the same compound?
The cell count was 11600.

What about the cell count [3, 13] of the same compound?
The cell count was 12900.

What does the source list for `O=C1Nc2ccc(Cl)cc2[C@@](C#CC2CC2)(C(F)(F)F)O1`?
AC50 [5]: 20.9 µM (active); fold change [3, 10]: 0.73 (inactive) and 0.903 (inactive); fold change [3, 11]: 1.52 and 0.886; cell count [3, 12]: 6400 and 6960; cell count [3, 13]: 8760 and 7710; z-score [2, 8]: 1.16 (inactive) and -1.54 (inactive); z-score [2, 9]: 0.346 and 0.0528

For `CN1CCCN=C1COC(=O)C(O)(c1ccccc1)C1CCCCC1` (stereo unspecified), which fold change [3, 10] is on record?
The fold change was 0.832 (inactive).

And the fold change [3, 11]?
The fold change was 3.67.

What about the cell count [3, 12] of the same compound?
The cell count was 10300.

And the cell count [3, 13]?
Its cell count is 12400.

Which results are given for `Nc1ccc(S(=O)(=O)Nc2ccnn2-c2ccccc2)cc1`?
fold change [3, 10]: 0.969 (inactive) and 0.9 (inactive); fold change [3, 11]: 1.76 and 1.07; cell count [3, 12]: 10100 and 7980; cell count [3, 13]: 10500 and 8860; outcome [4]: inactive; z-score [2, 8]: -0.791 (inactive); z-score [2, 9]: -0.133

Which fold change [3, 10] does the source give for `Cc1cccc(C(=O)O)c1O` here?
Its fold change is 0.963 (inactive).

And the fold change [3, 11]?
Its fold change is 0.915.

And the cell count [3, 12]?
Its cell count is 8670.

What about the cell count [3, 13] of the same compound?
Its cell count is 9000.

For `CN(C)CC[C@@H](c1ccc(Br)cc1)c1ccccn1`, which fold change [3, 10] is on record?
The fold change was 0.946 (inactive).

What about the fold change [3, 11] of the same compound?
Its fold change is 1.72.

What about the cell count [3, 12] of the same compound?
Its cell count is 9070.

And the cell count [3, 13]?
The cell count was 9580.

What about the outcome [4] of the same compound?
The outcome was “inactive”.

With `Cc1cc(N)c2ccccc2[n+]1CCCCCCCCCC[n+]1c(C)cc(N)c2ccccc21` as the compound, how does the fold change [3, 10] read?
Its fold change is 1.04 (inactive) and 0.959 (inactive).

What about the fold change [3, 11] of the same compound?
Its fold change is 1.28 and 1.58.

What about the cell count [3, 12] of the same compound?
Its cell count is 1900 and 2180.

What about the cell count [3, 13] of the same compound?
The cell count was 1830 and 2270.

And the outcome [4]?
The outcome was “inactive”.

And the z-score [2, 8]?
The z-score was -3.39 (inactive).

What about the z-score [2, 9] of the same compound?
The z-score was -2.46.

Which results are given for `CCN(CC)C(C)CN1c2ccccc2Sc2ccccc21` (stereo unspecified)?
fold change [3, 10]: 1.11 (inactive) and 0.804 (inactive) and 0.894 (inactive); fold change [3, 11]: 1.02 and 1.63 and 0.788; cell count [3, 12]: 9230 and 7320 and 9620; cell count [3, 13]: 8340 and 9100 and 10800; outcome [4]: inactive; z-score [2, 8]: -0.553 (inactive); z-score [2, 9]: -0.605

Which fold change [3, 10] does the source give for `C[C@]12C=CC(=O)C=C1CC[C@H]1[C@@H]3C[C@@H](O)[C@](O)(C(=O)CO)[C@@]3(C)C[C@H](O)[C@@]12F` here?
The fold change was 0.938 (inactive) and 0.869 (inactive) and 0.939 (inactive).

And the fold change [3, 11]?
The fold change was 0.943 and 0.955 and 1.2.

What about the cell count [3, 12] of the same compound?
Its cell count is 7680 and 5920 and 7610.

And the cell count [3, 13]?
The cell count was 8190 and 6810 and 8100.

What about the outcome [4] of the same compound?
The outcome was “inactive”.

What about the z-score [2, 8] of the same compound?
The z-score was 0.162 (inactive) and 0.389 (inactive).

And the z-score [2, 9]?
The z-score was 0.159 and 0.935.

Which fold change [3, 10] does the source give for `NCCS` here?
Its fold change is 1.1 (inactive) and 0.868 (inactive) and 0.893 (inactive).

What about the fold change [3, 11] of the same compound?
Its fold change is 0.51 and 1.42 and 2.94.

And the cell count [3, 12]?
Its cell count is 11000 and 8060 and 11500.

And the cell count [3, 13]?
Its cell count is 9990 and 9290 and 12900.

What about the outcome [4] of the same compound?
The outcome was “inactive”.

And the z-score [2, 8]?
The z-score was -0.14 (inactive).

What about the z-score [2, 9] of the same compound?
The z-score was -0.336.

With `NC1CCN(c2cccc(Cl)n2)CC1` as the compound, how does the fold change [3, 10] read?
The fold change was 0.969 (inactive) and 0.942 (inactive).

And the fold change [3, 11]?
Its fold change is 1.72 and 1.85.

What about the cell count [3, 12] of the same compound?
The cell count was 9480 and 9570.

And the cell count [3, 13]?
The cell count was 9780 and 10200.

For `CC(C)NNC(=O)c1ccncc1`, which fold change [3, 10] is on record?
The fold change was 1.01 (inactive) and 0.987 (inactive) and 0.902 (inactive).

And the fold change [3, 11]?
The fold change was 0.707 and 0.895 and 1.13.

And the cell count [3, 12]?
Its cell count is 10400 and 9260 and 10200.

And the cell count [3, 13]?
Its cell count is 10300 and 9380 and 11300.

And the outcome [4]?
Its outcome is “inactive”.

And the z-score [2, 8]?
The z-score was -0.146 (inactive) and 0.243 (inactive).

And the z-score [2, 9]?
The z-score was -0.0689 and -0.0455.

Which results are given for `CC(CN(C)C)CN1c2ccccc2CCc2ccccc21` (stereo unspecified)?
fold change [3, 10]: 1.11 (inactive) and 0.82 (inactive) and 0.914 (inactive); fold change [3, 11]: 1.28 and 1.05 and 3.48; cell count [3, 12]: 8450 and 7420 and 11100; cell count [3, 13]: 7640 and 9050 and 12100; outcome [4]: inactive; z-score [2, 8]: -0.24 (inactive); z-score [2, 9]: -0.99

Which fold change [3, 10] does the source give for `O=C(O)c1ccc(S(=O)(=O)N(Cl)Cl)cc1` here?
The fold change was 0.899 (inactive).

And the fold change [3, 11]?
Its fold change is 0.716.

What about the cell count [3, 12] of the same compound?
Its cell count is 11500.

And the cell count [3, 13]?
The cell count was 12800.

With `O=C(O)CN1C(=O)c2cccc3cccc(c23)C1=O` as the compound, how does the fold change [3, 10] read?
The fold change was 0.898 (inactive) and 0.959 (inactive) and 0.946 (inactive).

And the fold change [3, 11]?
The fold change was 1.04 and 0.818 and 2.08.

What about the cell count [3, 12] of the same compound?
Its cell count is 5450 and 8540 and 11100.

What about the cell count [3, 13] of the same compound?
The cell count was 6060 and 8900 and 11700.

What about the fold fluorescence [7] of the same compound?
Its fold fluorescence is 3.97 [at 195.9 µM] (inactive).

Which fold change [3, 10] does the source give for `NC(Cc1ccc(Cl)cc1)C(=O)O` (stereo unspecified) here?
The fold change was 0.993 (inactive).

What about the fold change [3, 11] of the same compound?
Its fold change is 1.95.

What about the cell count [3, 12] of the same compound?
The cell count was 10900.

And the cell count [3, 13]?
The cell count was 10900.

What about the outcome [4] of the same compound?
The outcome was “inactive”.
